Screen size: about 200,000 compounds; about 65 (0.03%) were called active.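 Rule for the calls: active = over 50% inhibition of tissue-nonspecific alkaline phosphatase at 20 µM in the single-dose screen; inactive = the rest.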 Only a selection was taken, and actives are over-represented in it overall.
Molecular target: Alkaline phosphatase, tissue-nonspecific isozyme (Homo sapiens) (UniProt P05186)
Assay: blockers of alkaline phosphatase TNAP activity – biochemical, luminescent, high phosphate acceptor level, uHTS, primary screen (AID 1135);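 note: plate controls were DMSO wells for no effect and EDTA-quenched wells as full inhibition for full effect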
Conditions: purified TNAP, CDP-star luminescence, 1 M DEA; at 20 µM; active compounds read high

Alkaline phosphatase, tissue-nonspecific isozyme (Homo sapiens), sequence (P05186 whole entry, looked up): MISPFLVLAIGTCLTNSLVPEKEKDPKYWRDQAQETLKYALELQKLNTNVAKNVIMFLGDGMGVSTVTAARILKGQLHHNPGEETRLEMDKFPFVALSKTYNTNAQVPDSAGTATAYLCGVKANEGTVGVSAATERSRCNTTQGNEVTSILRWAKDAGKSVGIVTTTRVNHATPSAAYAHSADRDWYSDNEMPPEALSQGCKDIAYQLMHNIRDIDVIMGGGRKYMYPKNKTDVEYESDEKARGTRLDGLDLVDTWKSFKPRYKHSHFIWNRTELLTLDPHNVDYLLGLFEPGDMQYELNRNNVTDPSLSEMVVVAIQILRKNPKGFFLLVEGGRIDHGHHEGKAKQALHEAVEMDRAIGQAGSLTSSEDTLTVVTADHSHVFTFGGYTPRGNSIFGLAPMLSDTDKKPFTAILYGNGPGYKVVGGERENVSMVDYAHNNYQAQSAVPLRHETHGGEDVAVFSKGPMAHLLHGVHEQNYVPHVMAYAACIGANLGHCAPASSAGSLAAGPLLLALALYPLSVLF

Q: `COc1ccc(NS(=O)(=O)c2cc(NC(=O)C3CCCCC3)ccc2N2CCOCC2)cc1` was tested. Which inhibition did it give?
A: 0.1% (inactive)

Q: How did the inhibition turn out when `COc1cccc(C(=O)Oc2cc(C)[nH]c(=O)c2[N+](=O)[O-])c1` was run?
A: -4.1% (inactive)

Q: For `Cc1ccccc1Nc1nc(N)nc(CSc2nnc3ccccn23)n1`, which inhibition is on record?
A: -3.4% (inactive)

Q: For `Cn1c(=N)n(CC(O)c2cccs2)c2ccccc21` (stereo unspecified), which inhibition is on record?
A: -2% (inactive)

Q: With `CC(=O)Nc1sc2c(c1C(c1cccc(F)c1)N1CCN(CCO)CC1)CCCC2` (stereo unspecified) as the molecule, how does the inhibition read?
A: -3.5% (inactive)

Q: Which inhibition does the source give for `CCOn1c(=O)c(=O)n(O)c2ccccc21` here?
A: -6.3% (inactive)

Q: How did the inhibition turn out when `CCOC(=O)c1c(NC(=O)C2CC=CCC2C(=O)O)sc(C)c1CC` (stereo unspecified) was run?
A: 2% (inactive)

Q: How did the inhibition turn out when `CCOc1ccc(C(c2c(C)[nH][nH]c2=O)c2c(C)[nH][nH]c2=O)cc1OCC` was run?
A: 71.4% (active)

Q: How did the inhibition turn out when `Cc1cc(C)c(NC(=O)c2oc3ccccc3c2COc2ccccc2)c(C)c1` was run?
A: 0.7% (inactive)

Q: Which inhibition does the source give for `O=C(N/N=C/c1ccc([N+](=O)[O-])cc1)C(=O)N1CCCC1` here?
A: 1.8% (inactive)

Q: Which inhibition does the source give for `CCOC(=O)/C(=N\Nc1cc(Cl)ccc1Cl)N1CCN(C)CC1` here?
A: 3.4% (inactive)

Q: How did the inhibition turn out when `c1ccc2c(NC3C4CC5CC(C4)CC3C5)nc(N3CCOCC3)nc2c1` (stereo unspecified) was run?
A: -4.8% (inactive)

Q: How did the inhibition turn out when `O=C(COC(=O)[C@H](Cc1ccccc1)NC(=O)c1cccs1)Nc1cc(F)ccc1F` was run?
A: -1.2% (inactive)

Q: Which inhibition does the source give for `CN(C)c1nccc(NCc2ccccc2)c1C#N` here?
A: 0.6% (inactive)

Q: Which inhibition does the source give for `S=C(NCCc1ccccc1)NCC1CCCO1` (stereo unspecified) here?
A: -0.7% (inactive)

Q: `Cc1ccc(C)c(-n2nnnc2SCC(=O)c2c(N)n(C)c(=O)n(C)c2=O)c1` was tested. Which inhibition did it give?
A: -2.7% (inactive)

Q: With `COc1cc(C2OC(c3cc(OC)c(OC)c(OC)c3)C(C)C2C)cc(OC)c1OC` (stereo unspecified) as the molecule, how does the inhibition read?
A: -2.4% (inactive)

Q: For `COC(=O)C(C(=O)Nc1cccc(Cl)c1C)C1CCCC1` (stereo unspecified), which inhibition is on record?
A: -6.6% (inactive)

Q: `COc1ccc(Cl)cc1NC(=O)CN(C)Cc1ccc(OC)c(OC)c1` was tested. Which inhibition did it give?
A: 2.3% (inactive)

Q: How did the inhibition turn out when `COc1ccc(OC)c(S(=O)(=O)NCCC(C)C)c1` was run?
A: -7.1% (inactive)

Q: How did the inhibition turn out when `O=C(/C(=C/c1cccc(Cl)c1)c1nc2ccccc2[nH]1)c1ccccc1` was run?
A: -1.2% (inactive)
